Structures are written as SMILES. The whole screen tested about 360,000 compounds, of which about 11,000 (3.1%) were called active. About 2% were inconclusive and are not listed. Many of the other results were omitted from the sample, so actives are more common in it than they were. Values without a mark were called inactive. No stated cut-off is given here; in the data, active means fluorescence intensity above about 16000; inconclusive means no clear call, values can overlap the other calls; inactive means below that.

This experiment can be described thus: compound fluorescence in toxin protease inhibitor counterscreen, primary screen, artefact control for toxin protease inhibitor project, biochemical, multiplex microsphere, HTS (AID 624483). To be noted: compound autofluorescence counterscreen, microsphere flow cytometry; stronger effect = higher value.
In the case of `CCOC(=O)[C@]12CCCC=C1N(Cc1ccc3c(c1)OCO3)C(=O)[C@H](CC(=O)N1CCN(C(=O)c3ccco3)CC1)C2`, the fluorescence intensity is 3930.
Under `Cn1c(SCc2ccc(F)cc2)nnc1-c1ccncc1` stands 4260; under `COc1ccc(C2OCC3(CO2)SC(=O)NC3=O)cc1OC` (centres undefined), 2510.
Under `COc1ccc(NC(=O)C2=C(C)NC(=O)NC2c2ccccc2[N+](=O)[O-])cc1` (centres undefined) stands 4060; under `CC1CCc2c(nc3ncnn3c2Nc2ccc(OC(F)(F)F)cc2)C1` (centres undefined), 5260; under `CCOC(=O)CSc1nnc(-c2ccco2)n1C`, 19700 (active).
The figure for `O=S1(=O)CC(N2CCN(c3ccccn3)CC2)CN1Cc1ccc(F)cc1` (centres undefined) is 5970; for `Cc1ccc(CN2C(=O)N/C(=C/c3cc(C)n(-c4ccccn4)c3C)C2=O)cc1` it is 9250.
On to `COc1ccc(N2CCN(C(c3cc4ccc(C)cc4[nH]c3=O)c3nnnn3C3CCCC3)CC2)cc1` (centres undefined), for which the fluorescence intensity was 24400 (active).
In the case of `O=C(Nc1ccc(Cl)cn1)c1cnn2cccnc12`, the fluorescence intensity was 4840.
Under `CC1COC2C(O1)N(S(C)(=O)=O)CCN2S(C)(=O)=O` (centres undefined) stands 25700 (active); under `COC(=O)c1cnn2c(C(F)(F)F)cc(-c3ccco3)nc12`, 4440; under `O=c1ccc(S(=O)(=O)N2CCCC2)cn1Cc1nc(-c2ccccc2)no1`, 3920.
Under `O=C(c1cccc(S(=O)(=O)N2CCOCC2)c1)N1CCOCC1` stands 25300 (active); under `COC(=O)c1ccccc1Sc1c(/C=N/OCc2ccc(Cl)cc2)c(C(F)(F)F)nn1C`, 2910; under `Cc1nc2nc(SCC(=O)Nc3cccc(F)c3)[nH]c2cc1Br`, 5340.
Take `Cc1nc(C(F)(F)F)ccc1C(=O)N1CCC1(C)C(=O)NS(=O)(=O)c1ccccc1` (centres undefined): the fluorescence intensity is 2950.
`COCc1cc(C)nc(SCC(=O)Nc2cccc(C)c2)c1C#N`: the fluorescence intensity is 4220.
For the compound `CC(=O)Nc1cc(-c2ccccc2N(C)C)cn2c(-c3ccc(F)c(Cl)c3)cnc12`, the fluorescence intensity was 3420.
With `O=C(CN1CCN(Cc2ccccc2)CC1)NC(c1ccccc1)c1ccccc1`, the fluorescence intensity is 4580.
In the case of `O=S(=O)(NCc1ccccn1)c1ccc(F)cc1`, the fluorescence intensity is 11500.
The figure for `O=C(CN1CCN(S(=O)(=O)c2ccc(Cl)s2)CC1)NCc1ccc(Cl)cc1` is 19600 (active); for `CCCCCC(=O)N1CCN(S(=O)(=O)c2ccc3c(c2)OCCCO3)CC1` it is 5990.
Under `CC(C)OCCCNc1nc2c(c(=O)n(Cc3ccccc3F)c(=O)n2C)n1C` stands 23400 (active); under `O=C(Nc1ccccc1)c1ccccc1NC(=O)C(F)(F)F`, 9920.
With `O=C(CCCN1C(=O)c2ccccc2C1=O)Oc1ccc(Cl)cc1`, the fluorescence intensity is 2140.
The figure for `CC(C)CCNC(=O)c1[nH]c(C(F)(F)F)nc1-c1ccccc1` is 5980.
As to `COc1ccccc1CSc1ncc(-c2ccc([N+](=O)[O-])cc2)[nH]1`, the fluorescence intensity is 2560.
Under `O=C(Nc1nc(-c2ccc3c(c2)OCO3)cs1)c1ccncc1` stands 23200 (active).
Consider `O=C(NC(=O)N1CCOCC1)c1ccccc1`, for which the fluorescence intensity is 9020.
In the case of `COc1ccc(C)cc1NC(=O)NCc1ccccn1`, the fluorescence intensity is 2130.
As to `COc1ccc(OCCCCN2CCC(C)CC2)cc1`, the fluorescence intensity was 3010.
Turning to `C[C@H]1CN([C@@H](C)CO)C(=O)Cc2cc(NS(C)(=O)=O)ccc2O[C@@H]1CN(C)CC1CC1`, the fluorescence intensity is 3570.
For the compound `O=C(CCc1ccc(S(=O)(=O)N2CCOCC2)cc1)NN=C1CCCCCCC1`, the fluorescence intensity is 2120.
On to `O=c1c([N+](=O)[O-])cc(C(F)(F)F)cn1Cc1cccc(Cl)c1`, for which the fluorescence intensity was 22600 (active).
Regarding `O=C(Nc1ccc2c(c1)nc1n2CCCCC1)c1cc(S(=O)(=O)N2CCOCC2)ccc1Cl`, the fluorescence intensity is 2940.
On to `CCn1c(SCC(=O)Nc2sc(C)c(C)c2C#N)nnc1C1CC1`, for which the fluorescence intensity was 4370.
Consider `COc1ccc(NC(=O)COC(=O)C2COc3ccccc3O2)cc1` (centres undefined), for which the fluorescence intensity was 3930.
As for `Cc1cccc(CCNS(=O)(=O)c2ccc3c(c2)NC(=O)CO3)c1`, the fluorescence intensity is 6090.
For `Cc1nc(C)c(C(=O)Nc2ccc(C)c(F)c2)o1`, the fluorescence intensity is 20400 (active).
With `Nc1nc2cc(Cl)ccc2n1N`, the fluorescence intensity is 6290.
Regarding `Cc1nccn1-c1ccc(NC(=O)[C@H]2O[C@@H](n3cnc4c(N)ncnc43)[C@H](O)[C@@H]2O)cc1`, the fluorescence intensity is 5940.
For `O=C(COc1ccc2oc3c(c2c1)CCCC3)Nc1ccccn1`, the fluorescence intensity was 3750.
For `O=C(NCC(c1cccs1)N1CCOCC1)c1cc(-c2ccccn2)nc2ccccc12` (centres undefined), the fluorescence intensity was 4740.
For the compound `COc1ccc(NC(=O)c2sc(=O)n(Cc3ccc(S(=O)(=O)N(C)C)cc3)c2C)cc1`, the fluorescence intensity was 5230.
In the case of `CCOC(=O)[C@]12CCC=C1N(Cc1ccco1)C(=O)[C@H](CC(=O)N1CCSCC1)C2`, the fluorescence intensity was 4160.
In the case of `Cn1c(=O)[nH]c(=O)c2c1[nH]c(=S)n2Cc1ccccc1`, the fluorescence intensity is 5200.
As to `CCn1c(C)nc2cc(C(=O)NNS(=O)(=O)c3ccc(C)cc3C)ccc21`, the fluorescence intensity is 22500 (active).
Take `COCCOC(=O)C1=C(C)NC(=O)NC1c1cc2c(cc1Br)OCO2` (centres undefined): the fluorescence intensity was 3890.
In the case of `CCn1c2ccccc2c2cc(NC(=O)COC(=O)c3cc(S(=O)(=O)N4CCCCC4)ccc3Cl)ccc21`, the fluorescence intensity is 1830.
Regarding `Cc1oc(-c2ccccc2Cl)[n+]([O-])c1C`, the fluorescence intensity was 25200 (active).
Turning to `COc1ccccc1CCNC(=O)c1c(C)nn(CC(C)C)c1Cl`, the fluorescence intensity was 4680.
Take `COc1ccc(-c2cc(NC=O)c3ncc(-c4cc(OC)c(OC)c(OC)c4)n3c2)c(OC)c1`: the fluorescence intensity was 3920.
Take `CCOc1ccc(N=Cc2c(O)n(-c3cccc(C)n3)c(=O)c3ccccc23)cc1`: the fluorescence intensity was 20300 (active).
For the compound `CCCCC[C@@H]1C=C(C(=O)OCC)[C@H](c2ccccc2)N1S(=O)(=O)c1ccc(C)cc1`, the fluorescence intensity is 6420.
Under `CN(C(=O)CN1C(=O)CCSc2ccc(S(=O)(=O)N3CCCC3)cc21)c1ccccc1` stands 5730; under `COc1ccc(-c2cc(NC(C)=O)c3ncc(-c4cc(OC)c(OC)c(OC)c4)n3c2)cn1`, 2720.
In the case of `CC(Oc1ccccc1F)C(=O)NN` (centres undefined), the fluorescence intensity was 2470.
For `CCCCNC(=O)C[C@@H]1C[C@@]2(C(=O)OCC)CCC=C2N(Cc2ccco2)C1=O`, the fluorescence intensity was 6060.
With `CCCCN1C(=O)C(CC(=O)NCc2cccs2)CC(C(=O)N2CCCCCC2)=C1C` (centres undefined), the fluorescence intensity is 5770.
Turning to `CC1CCN(C(=O)c2ccc(S(=O)(=O)Cc3cc(F)ccc3F)c([N+](=O)[O-])c2)CC1`, the fluorescence intensity was 2510.
The figure for `O=c1[nH]c(CN2CCOCC2)nc2scc(-c3ccccc3)c12` is 4340; for `CCOc1cnc(-c2c(-c3ccccc3Cl)noc2C)o1` it is 2480; for `Cc1cccc(OCCNC(=O)CSc2ccc(C(F)(F)F)cc2[N+](=O)[O-])c1` it is 2620.
Take `CCCCN1CC(N2CCN(Cc3cccc(C)c3)CC2)CS1(=O)=O` (centres undefined): the fluorescence intensity is 6580.
Turning to `Cc1cc(OCC(=O)N2CCN(c3ncccn3)CC2)ccc1Cl`, the fluorescence intensity is 4880.
Turning to `COC(=O)c1ccc(C(=O)Nc2cc(Cl)ccc2Cl)cc1NC(=O)c1ccccc1C`, the fluorescence intensity is 23700 (active).
For `COc1cc(CO)c(C2(CO)CCCC2)cc1OC`, the fluorescence intensity is 2910.
`Cc1ccc(C(=O)Nc2nnc(-c3ccncc3)s2)o1`: the fluorescence intensity was 20300 (active).
On to `CCOC(=O)C(Sc1ncc(C#N)c(N)n1)C(C)C` (centres undefined), for which the fluorescence intensity is 2490.
`Cc1cc(S(=O)(=O)NCC(C)C)ccc1OCC(=O)NC1CC1`: the fluorescence intensity was 5980.
On to `CCOC(=O)C1CCN(Cc2ccc(-c3ccccc3)cc2)CC1`, for which the fluorescence intensity was 3660.
With `O=C(Nc1cccc(Cc2ccccc2)c1)Nc1ccc2nc([C@@H]3O[C@H](CO)[C@@H](O)[C@H](O)[C@H]3O)[nH]c2c1`, the fluorescence intensity was 5830.
Take `CC1(Oc2ccccc2-c2ccno2)CCN(Cc2ccc(-c3ccccc3)o2)C1` (centres undefined): the fluorescence intensity is 3970.
The figure for `Oc1ccc(-n2nnnc2SCc2c(F)cccc2Cl)cc1` is 3260.
The figure for `Cc1ccc2c(c1)N(CC(=O)N1CCCc3ccccc31)C(=O)C(C)O2` (centres undefined) is 22200 (active); for `COc1cccc(-c2nc3ccc(N4CCN(C)CC4)cc3[nH]2)c1` it is 3340.
Under `COC(=O)C1=C(C(=O)c2ccc(C)cc2)C(c2ccccc2)n2nnnc2N1` (centres undefined) stands 2650; under `CN(C)CCCn1c(SCc2ccc(Cl)cc2)nnc1-c1ccncc1`, 3820; under `O=C(OCc1cn(-c2ccc(Cl)c(Cl)c2)nn1)c1ccccc1Cl`, 23100 (active).
With `CCn1c(SCC(=O)NCC2CCCO2)nc2ccccc21` (centres undefined), the fluorescence intensity is 4090.
As for `CCOC(=O)C1CCN(C(=O)/C=C/c2cc(OC)c(OC)c(OC)c2)CC1`, the fluorescence intensity was 2640.
For `O=C1c2ccccc2C(=O)N1CCCc1nc(-c2ccccc2)no1`, the fluorescence intensity was 21200 (active).
On to `COc1ccc(C(C(=O)NC2CCCC2)N(CCCO)C(=O)Cn2nnc(-c3ccc(C)o3)n2)cc1` (centres undefined), for which the fluorescence intensity was 5780.
For the compound `Nc1ccccc1SCc1cc([N+](=O)[O-])cc2c1OCOC2`, the fluorescence intensity is 22000 (active).
In the case of `CCOc1ccc2[nH]c(=S)sc2c1`, the fluorescence intensity was 5910.
Regarding `Cc1ccccc1CN1C(=O)c2ccccc2Sc2ccc(C(=O)NCCCN3CCOCC3)cc21`, the fluorescence intensity is 4180.
Turning to `C=C(C)Cn1c(N2CCCC2)nc2c1c(=O)[nH]c(=O)n2C`, the fluorescence intensity is 5030.
Regarding `Cc1ccn(CC(=O)NC2CCCN(Cc3ccccc3F)C2)n1` (centres undefined), the fluorescence intensity was 3870.
For the compound `CCCCCOC(=O)C1=C(C)Nc2nnnn2C1c1ccc(OC)c(OC)c1OC` (centres undefined), the fluorescence intensity is 21200 (active).
Turning to `CC1(C(=O)O)CCCN(C(=O)/C=C/c2ccccc2)C1` (centres undefined), the fluorescence intensity was 3760.
Regarding `CC(C)CC(NC(=O)C1CCCN1C(=O)[C@@H](C)NC(=O)OCc1ccccc1)C(=O)NCC(N)=O` (some centres undefined), the fluorescence intensity was 3990.
Take `COc1cccc(N2CCN(C(=O)Nc3ccc4c(c3)NC(=O)CO4)CC2)c1`: the fluorescence intensity was 19600 (active).
As for `COc1nc(Oc2ccc(=O)n(C)n2)nc(N(C)C)n1`, the fluorescence intensity is 2790.
Consider `COc1ccc(S(=O)(=O)NC(=O)C2(C)CCN2C(=O)COc2ccc(Cl)cc2)cc1` (centres undefined), for which the fluorescence intensity is 3840.
Regarding `Cc1cc(C)n2nc(C(=O)N3CCN(Cc4ccc5c(c4)OCO5)CC3)nc2n1`, the fluorescence intensity is 4210.
Regarding `O=C(NNS(=O)(=O)c1c(F)cc(F)c(Cl)c1F)C12CC3CC(CC(C3)C1)C2`, the fluorescence intensity was 4000.
With `Cc1ccc(F)c(S(=O)(=O)NC(=O)C2(C)CCN2C(=O)CCc2cccs2)c1` (centres undefined), the fluorescence intensity is 3440.
The figure for `O=C1OC(NC(=O)c2ccccc2)C(N2CCOCC2)=C1Cl` (centres undefined) is 21900 (active).
